Sampled rows, rich in hits. Any-hit rate of the full collection: about 2.4%.
CHT block: inhibitors of human choline transporter CHT; CHT-expressing cells, membrane potential dye, choline response; stronger effect = lower value; B-score at 10 µM; 0.86% of 310,000 active; AID 488975;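 active means B-score over 3 SD under the library average, and starting fluorescence ratio not unusually high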;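 further: choline stimulus applied at its EC90 after an EC20 pre-addition; B-score computed on integrated fluorescence ratio after choline addition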
CHT allo act: allosterically activates the human high affinity choline transporter. Q9GZV3. CHT-expressing cells, membrane potential dye, choline EC20; stronger effect = higher value; LV-AA mutant CHT in HEK293 cells. B-score at 10 µM. 0.49% of 310,000 active;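 active means initial fluorescence not abnormally high and integrated response B-score, plate-corrected, over 3 SD above library mean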
TMEM16A inh: mouse TMEM16A channel inhibition, primary screen; HEK293 TMEM16A/YFP iodide influx fluorescence, ionomycin; normalized B-score (activity score, 25-100; higher = stronger inhibition) at 10 µM; Q8BHY3; 1.2% of 310,000 active; AID 588511;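 active means ratio plate-corrected score three or more library SD toward inhibition, starting fluorescence score within five deviations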;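 further: score derived from kinetic fluorescence span divided by baseline fluorescence per well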
Target sequence (Q8BHY3 whole entry, looked up): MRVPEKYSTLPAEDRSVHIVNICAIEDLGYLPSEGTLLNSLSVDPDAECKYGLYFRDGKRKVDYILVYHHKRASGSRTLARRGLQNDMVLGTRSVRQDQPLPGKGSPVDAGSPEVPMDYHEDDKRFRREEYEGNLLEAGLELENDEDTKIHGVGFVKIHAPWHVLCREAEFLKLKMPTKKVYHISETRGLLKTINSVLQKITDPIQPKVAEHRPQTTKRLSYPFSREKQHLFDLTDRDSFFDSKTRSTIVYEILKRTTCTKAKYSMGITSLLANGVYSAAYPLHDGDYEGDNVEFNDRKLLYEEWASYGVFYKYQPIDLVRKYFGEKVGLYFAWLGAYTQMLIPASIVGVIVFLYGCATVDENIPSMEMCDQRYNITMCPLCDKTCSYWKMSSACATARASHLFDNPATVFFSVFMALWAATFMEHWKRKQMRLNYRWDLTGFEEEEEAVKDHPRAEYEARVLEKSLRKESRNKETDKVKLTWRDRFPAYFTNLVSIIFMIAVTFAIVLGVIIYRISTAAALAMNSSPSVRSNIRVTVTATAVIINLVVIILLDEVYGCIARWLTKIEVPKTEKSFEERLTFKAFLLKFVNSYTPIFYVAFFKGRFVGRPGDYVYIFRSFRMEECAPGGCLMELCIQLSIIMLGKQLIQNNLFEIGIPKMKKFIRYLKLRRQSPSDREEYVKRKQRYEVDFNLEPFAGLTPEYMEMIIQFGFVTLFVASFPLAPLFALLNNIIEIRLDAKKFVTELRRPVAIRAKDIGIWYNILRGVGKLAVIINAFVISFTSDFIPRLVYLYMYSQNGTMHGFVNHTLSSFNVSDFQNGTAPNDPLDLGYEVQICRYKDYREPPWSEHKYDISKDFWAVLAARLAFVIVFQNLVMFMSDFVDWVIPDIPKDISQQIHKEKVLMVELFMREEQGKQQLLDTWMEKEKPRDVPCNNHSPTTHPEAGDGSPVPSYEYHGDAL
ANO1 activ: activators or potentiators of mouse TMEM16A chloride channel; Q8BHY3; HEK293 TMEM16A/YFP-H148Q/I152L, iodide quench fluorescence; stronger effect = lower value; B-score at 10 µM; 0.3% of 340,000 active; AID 623877;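 active means fluorescence-ratio B-score plate-corrected deviation score at least 3 library SD below zero, with starting fluorescence score within 5 deviations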;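 further: channel opened by trigger with iodide after compound preincubation; score built on the fluorescence ratio of max minus min over baseline; more negative score means more quench and so TMEM16A activation or potentiation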
An asterisk follows results filed as active; i = inactive; nt = no result given.

SMILES | CHT block | CHT allo act | TMEM16A inh | ANO1 activ
Cc1ccc(S(=O)(=O)Nc2cc(C(F)(F)F)ccc2N2CCOCC2)c(C)c1 | i | i | i | -14.1*
Cc1cc(Cl)ccc1OCC(=O)Nc1ccncc1 | i | i | 25* | i
CCS(=O)(=O)c1ncc(Cl)c(C(=O)Nc2ccc(S(=O)(=O)N3CCCC(C)C3)cc2)n1 (stereo not given) | i | i | i | i
N#CC1=C(N)NC(SCc2ccc(F)cc2)=C(C#N)C12CCCCC2 | i | i | 100* | i
CNC(=O)CC1C(=O)N(c2ccc(Cl)cc2)C(=S)N1CCc1ccc(OC)c(OC)c1 (stereo not given) | i | i | i | i
O=c1c2cc(Cl)ccc2nc(-c2ccc(Cl)c(Cl)c2)n1O | -6.99* | i | 100* | i
O=C(CCCN1C(=O)/C(=C\c2cccs2)SC1=S)NNC(=O)c1ccncc1 | i | i | i | i
O=C(NC1CC1)C1CCN(C2CCN(C(=O)Cc3ccc4c(c3)OCO4)CC2)CC1 | -10.3* | i | i | i
COc1ccc(N(C)S(=O)(=O)c2cccc(C(=O)NCC3CCCCC3)c2)cc1 | nt | nt | nt | -36.9*
COc1ccc(C(C)=O)cc1COC(=O)CCCN1C(=O)c2ccccc2C1=O | i | i | i | i
OCCCNc1nc(-c2ccc(Cl)cc2)nc2ccccc12 | i | i | i | -6.3*
O=c1oc2ccccc2cc1-c1csc(NN=C2CCCCC2)n1 | i | i | i | i
CC(C)OC(=O)CSc1nnc(-c2cnccn2)n1C | i | i | i | -5.82*
CCC(C)Nc1c([N+](=O)[O-])cc(C)cc1[N+](=O)[O-] (stereo not given) | i | i | i | i
COc1ccc(CNC(=O)N2CCN(c3ccccc3)CC2)cc1 | i | i | i | i
O=C(COc1ccc2ccccc2c1)NNC(=O)Nc1ccc(F)cc1F | i | i | i | i
CC(Nc1ccc(F)cc1F)C(=O)NC(=O)NC1CCCCC1 (stereo not given) | i | i | i | i
CC(=O)OC(C(=O)NC1CCCCC1)c1ccc(C)cc1 (stereo not given) | i | i | i | i
CCOC(=O)c1cnc2c(C#N)c(C)nn2c1C | i | i | i | -22.8*
COC(=O)C1CN(C(=O)C(C)Oc2cc(C)ccc2C(C)C)c2ccccc2O1 (stereo not given) | i | i | i | i
Cc1cccc(-c2ncc(CN3CCN(C4CCCC4)C(CCO)C3)cn2)c1 (stereo not given) | i | i | i | i
CCN(CC(=O)Nc1c(F)cccc1F)C(=O)CCN1C(=O)C2CC=CCC2C1=O (stereo not given) | i | i | i | i
Cc1ccc(S(=O)(=O)Oc2ccccc2)cc1 | nt | nt | nt | i
COCCCNC(=O)CCNS(=O)(=O)c1ccc(C)cc1 | i | i | 25* | i
Cc1ccc(NC(=O)Cc2ccccc2)c(C)c1 | i | i | i | nt
SMILES | CHT block | CHT allo act | TMEM16A inh | ANO1 activ
C[C@H](NC(=O)C1(c2ccccc2)CCN(C(=O)[C@H]2CSCN2C(=O)OC(C)(C)C)CC1)C(=O)O | i | i | i | -5.13*
COc1ccc(C(C#N)c2cnccn2)cc1OC (stereo not given) | i | i | i | i
Cc1nn(C)c(C(=O)NNC(=S)Nc2ccc(Cl)cc2)c1[N+](=O)[O-] | i | i | i | i
C(=C\c1sc(Nc2ccccc2)n[n+]1-c1ccccc1)/c1ccccc1 | nt | nt | nt | -8.89*
CCOC(=O)C1CCN(S(=O)(=O)c2ccc(C(=O)OC)cc2)CC1 | i | i | i | -13.5*
COCCNC(=O)c1cnn2c(C(F)(F)F)cc(-c3ccc(C)cc3)nc12 | i | i | i | -5.24*
COc1ccc(/C=C/C(=O)NC(=S)NN2CCCCC2c2cccnc2)cc1OC (stereo not given) | i | i | i | -4.63*
O=Cc1coc2c(ccc3ccccc32)c1=O | -6.49* | i | i | nt
C=C(C)C(=O)OCC(O)COc1ccc(C(C)(C)c2ccc(OCC(O)COC(=O)C(=C)C)cc2)cc1 (stereo not given) | i | i | 100* | i
CCOC(=O)C1CCCN(c2nc(C)nc3c2oc2ccccc23)C1 (stereo not given) | i | i | 25* | i
CN1CCN(C2=C(Cl)C(=O)C(c3cnc(N4CCCCC4)s3)=C(Cl)C2=O)CC1 | i | i | 100* | i
Cc1nn(Cc2ccc(C(=O)NC(C)(C)C)o2)c(C)c1Br | i | i | 25* | i
Cc1ccc(S(=O)(=O)CCC(=O)c2ccc(O)cc2O)cc1 | -5.16* | i | i | i
O=C(Nc1ccc(S(=O)(=O)N2CCOCC2)cc1)C1CC1 | i | i | i | i
Cc1ccc(S(=O)(=O)Oc2ccccc2-c2ccccc2)cc1 | nt | nt | nt | -5.36*
CC(C)=CCc1c(O)cc2c(=O)c3ccc(O)cc3oc2c1O | i | i | i | -7.03*
C/C(CS(=O)(=O)c1ccc(Cl)c(Cl)c1)=N/NC(N)=S | i | i | i | -8.52*
Cc1cccc(-c2nc(CSCC(=O)N3CCN(c4ccccn4)CC3)c(C)o2)c1 | i | i | i | i
COc1ccc(C(=O)N2CCCC(c3nc(-c4cccs4)no3)C2)cc1OC (stereo not given) | i | i | i | nt
CCC1CCCCN1S(=O)(=O)c1ccc(C(=O)Nc2nnc(-c3ccccc3Cl)o2)cc1 (stereo not given) | i | i | 100* | i
Cc1ccc(S(=O)(=O)N2CCC(NC(=O)c3cccc(C)c3)CC2)cc1 | i | i | i | -7.1*
Cc1ccnc(NC(=O)c2ccc(COc3ccc(Cl)cc3)o2)c1 | i | i | i | -10*
CN(C)c1ccc(/C=C/C(=O)c2ccccc2)cc1[N+](=O)[O-] | i | i | i | i
CCN(CC)C(=O)CNC(=O)Cc1ccc(Cl)cc1 | i | i | i | i
O=C(c1ccc(Oc2ccc([N+](=O)[O-])cc2)cc1)N1CCCCCC1 | i | i | 25* | i
SMILES | CHT block | CHT allo act | TMEM16A inh | ANO1 activ
CCCNC(=O)c1ccc(N2CCC3(CC2)CC(c2ccccc2)=NO3)c([N+](=O)[O-])c1 | i | i | i | i
CC(C)=CCc1c(O)cc(O)c2c(=O)c(O[C@@H]3O[C@@H](C)[C@H](O)[C@@H](O)[C@H]3O)c(-c3ccc(O)cc3)oc12 | i | i | i | i
C[C@H](CCC(=O)O)[C@H]1CC[C@H]2[C@@H]3CC[C@@H]4C[C@H](O)CC[C@]4(C)[C@H]3C[C@H](O)[C@]12C | -6.52* | i | i | i
COc1ccc(CNC(=O)[C@H](C)N2C(=O)N3CCc4c([nH]c5ccccc45)[C@@]3(C)C2=O)cc1OC | i | i | i | -13*
COc1cccc(C(C#N)N2CCCCC2)c1O (stereo not given) | i | i | i | i
O=C(Cc1ccccc1F)Nc1nc(-c2cccs2)cs1 | i | i | 25* | i

Screens from PubChem.
